Test [1] is described as follows: qHTS assay to test for compound auto fluorescence at 535 nm (green) in HEK293 cells (AID 720680). For orientation: In qHTS, concentration-response curves come from the screen itself.
Test [2] in a line: qHTS assay to test for compound auto fluorescence at 460 nm (blue) in HEK293 cell free culture (AID 720681). The essentials:
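Compounds were added to cell-free DMEM with 10% FBS and fluorescence read directly. The blue channel used 405 nm excitation and 460 nm emission, with triamterene as the reference fluorophore.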

A short description of test [3]: qHTS assay to test for compound auto fluorescence at 590 nm (red) in HEK293 cell free culture (AID 720683). The method, boiled down: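 Cell-free wells of DMEM with 10% FBS received compound, and intrinsic fluorescence was read at excitation/emission 540/590 nm. Values expressed as equivalence to Rose Bengal sodium.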
A short description of test [4]: qHTS assay to test for compound auto fluorescence at 460 nm (blue) in HepG2 cell free culture (AID 720685). The essentials: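 Cell-free plates of MEM plus 10% FBS received 23 nL compound or DMSO vehicle; blue-channel (405/460 nm) intensity scored against triamterene as reference fluorophore.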
Test [5] in a line: qHTS assay to test for compound auto fluorescence at 535 nm (green) in HepG2 cell free culture (AID 720686).
The nature of test [6]: qHTS assay to test for compound auto fluorescence at 460 nm (blue) in HepG2 cells (AID 720687). The method, boiled down: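 HepG2 cells in MEM with 10% FBS, attached overnight at 37 C, were exposed to compound or DMSO for 1 hr at 37 C, 5% CO2. Blue fluorescence was read at 405/460 nm, with triamterene as reference fluorophore.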
The nature of test [7]: qHTS assay to identify small molecule antagonists of the glucocorticoid receptor (GR) signaling pathway - cell viability counter screen (AID 720693). Also: nearly all actives have a fitted effect of over 55% in size.
Test [8] can be described thus: qHTS assay for identifying genotoxic compounds that show differential cytotoxicity against isogenic chicken DT40 cell lines with known DNA damage response pathways - wild type cell line (AID 743012). Also: nearly all actives have a fitted effect of over 60% in size. Also: potency is read from the fitted curve at half-maximal effect. The essentials: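 Viability of DNA repair-proficient chicken DT40 cells was assessed by CellTiter-Glo luminescence following 40 h compound exposure at 37 C/5% CO2.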
Test [9] in a line: qHTS assay for identifying genotoxic compounds that show differential cytotoxicity against isogenic chicken DT40 cell lines with known DNA damage response pathways - Rev3 mutant cell line (AID 743014). Also: nearly all actives have a fitted effect of over 55% in size. Also: potency is read from the fitted curve at half-maximal effect.
Test [10] can be described thus: qHTS assay for identifying genotoxic compounds that show differential cytotoxicity against isogenic chicken DT40 cell lines with known DNA damage response pathways - Rad54/Ku70 mutant cell line (AID 743015). Also: nearly all actives have a fitted effect of over 60% in size. Also: potency is read from the fitted curve at half-maximal effect.
In test [11] the target is Glucocorticoid receptor (Homo sapiens) (UniProt P04150). Nature of the test: qHTS assay to identify small molecule agonists of the glucocorticoid receptor (GR) signaling pathway (AID 720691; active = well fitted activation curve with a large enough effect in the signal ratio in the repeat runs, not every such curve was filed as active; the % refers to the signal ratio). The method, boiled down:
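Compounds in DMSO, alongside positive controls, were added to GR-bla HeLa reporter cells and incubated 18 h at 37 C; GRE-driven beta-lactamase was detected by fluorescence after 2 h with FRET substrate at room temperature.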

For test [12] the target is unchanged. Nature of the test: qHTS assay to identify small molecule antagonists of the glucocorticoid receptor (GR) signaling pathway (AID 720692; active = well fitted inhibition curve with a large enough effect in the signal ratio in the repeat runs, not every such curve was filed as active; the % refers to the signal ratio; also: potency is read from the fitted curve at half-maximal effect). The method, boiled down: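 In a 1536-well cell format, compounds were added 4 h after seeding GR-bla HeLa cells, together with dexamethasone at 5 nM final; reporter activity was measured by FRET-substrate fluorescence following 18 h at 37 C.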

Test [13] in a line: qHTS assay to identify small molecule antagonists of the androgen receptor (AR) signaling pathway - cell viability counter screen (AID 743033; also: nearly all actives have a fitted effect of over 45% in size).
The target in test [14] is Androgen receptor (Homo sapiens) (UniProt P10275). Put plainly: qHTS assay to identify small molecule agonists of the androgen receptor (AR) signaling pathway using the MDA cell line (AID 743040; also: nearly all actives have a fitted effect of over 20% in size). The method, boiled down:
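Testing was done with the MDA-kb2 AR-luc line, a human breast carcinoma stably transfected with MMTV-luciferase containing AR and GR response elements. Cells were exposed 16 h at 37C before ONE-Glo luminescence detection.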

Test [15] can be described thus: qHTS assay to identify small molecule antagonists of the androgen receptor (AR) signaling pathway using the MDA cell line - cell viability counter screen (AID 743041; also: nearly all actives have a fitted effect of over 45% in size). The essentials: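 Compound exposure lasted 16 h at 37C in MDA-kb2 AR-luc cells stimulated with R1881. Protease-based CellTiter-Fluor reagent was applied for the final 30 min and fluorescence measured.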

In test [16] the target is Androgen receptor (Homo sapiens) (UniProt P10275). Nature of the test: qHTS assay to identify small molecule antagonists of the androgen receptor (AR) signaling pathway using the MDA cell line (AID 743042; also: nearly all actives have a fitted effect of over 55% in size). The essentials:
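MDA-kb2 breast carcinoma cells carrying MMTV-luciferase (AR/GR responsive) were co-treated with compounds and the agonist R1881 for 16 h at 37C. Inhibition read as ONE-Glo luminescence; CellTiter-Fluor fluorescence measured in parallel for cytotoxicity.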

Test [17] is described as follows: qHTS assay to test for compound auto fluorescence at 590 nm (red) in HepG2 cell free culture (AID 720684). The method, boiled down:
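Auto fluorescence equivalency versus Rose Bengal sodium, red channel Ex/Em 540/590 nm; compounds in cell-free MEM/10% FBS; DMSO vehicle control.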

Test [18] deals with Androgen receptor (Homo sapiens) (UniProt P10275). Put plainly: qHTS assay to identify small molecule antagonists of the androgen receptor (AR) signaling pathway (AID 743035; active = well fitted inhibition curve with a large enough effect in the signal ratio in the repeat runs, not every such curve was filed as active; the % refers to the signal ratio; also: potency is read from the fitted curve at half-maximal effect). The method, boiled down:
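Reporter HEK293 cells were exposed to compounds and R1881 overnight (16 h, 37C); beta-lactamase activity was then quantified by FRET fluorescence.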

Data on nine compounds can be found in PubChem BioAssay (Tox21).

The structures appear in SMILES notation. Inconclusive results are not listed. Active and inactive are the calls of the source. Unless noted, calls follow the shape of the dose curve; as a rule, active = well fitted curve in the direction sought with a large enough effect in the repeat runs; inconclusive = weak or mixed curves; inactive = no such curve, though single readings can be large; an effect the other way counts as inactive or inconclusive.

Androgen receptor (Homo sapiens), sequence (P10275 whole entry, looked up): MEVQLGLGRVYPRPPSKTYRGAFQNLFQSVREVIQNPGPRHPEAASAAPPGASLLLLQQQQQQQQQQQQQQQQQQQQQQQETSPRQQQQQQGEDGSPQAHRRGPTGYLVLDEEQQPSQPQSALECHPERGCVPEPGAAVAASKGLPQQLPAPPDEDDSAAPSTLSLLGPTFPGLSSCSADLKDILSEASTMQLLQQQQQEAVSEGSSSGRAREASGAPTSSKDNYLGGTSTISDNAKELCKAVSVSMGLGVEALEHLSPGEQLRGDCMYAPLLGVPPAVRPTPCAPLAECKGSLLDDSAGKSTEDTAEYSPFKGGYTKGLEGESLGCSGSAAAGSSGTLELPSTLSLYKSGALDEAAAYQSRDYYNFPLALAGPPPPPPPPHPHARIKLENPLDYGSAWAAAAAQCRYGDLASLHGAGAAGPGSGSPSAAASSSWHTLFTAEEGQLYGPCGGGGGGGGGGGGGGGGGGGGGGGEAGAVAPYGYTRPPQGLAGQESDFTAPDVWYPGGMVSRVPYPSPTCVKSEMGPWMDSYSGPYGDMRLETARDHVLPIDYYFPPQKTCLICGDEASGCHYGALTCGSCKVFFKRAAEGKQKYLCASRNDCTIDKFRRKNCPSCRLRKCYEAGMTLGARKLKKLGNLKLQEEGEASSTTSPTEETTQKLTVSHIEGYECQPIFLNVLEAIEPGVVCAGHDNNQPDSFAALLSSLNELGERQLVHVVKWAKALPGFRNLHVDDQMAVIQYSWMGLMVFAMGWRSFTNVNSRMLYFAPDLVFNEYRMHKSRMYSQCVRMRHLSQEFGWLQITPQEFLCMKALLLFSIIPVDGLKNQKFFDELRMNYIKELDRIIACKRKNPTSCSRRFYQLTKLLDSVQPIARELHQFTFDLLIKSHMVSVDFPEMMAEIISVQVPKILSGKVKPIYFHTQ
Glucocorticoid receptor (Homo sapiens), sequence (P04150 whole entry, looked up): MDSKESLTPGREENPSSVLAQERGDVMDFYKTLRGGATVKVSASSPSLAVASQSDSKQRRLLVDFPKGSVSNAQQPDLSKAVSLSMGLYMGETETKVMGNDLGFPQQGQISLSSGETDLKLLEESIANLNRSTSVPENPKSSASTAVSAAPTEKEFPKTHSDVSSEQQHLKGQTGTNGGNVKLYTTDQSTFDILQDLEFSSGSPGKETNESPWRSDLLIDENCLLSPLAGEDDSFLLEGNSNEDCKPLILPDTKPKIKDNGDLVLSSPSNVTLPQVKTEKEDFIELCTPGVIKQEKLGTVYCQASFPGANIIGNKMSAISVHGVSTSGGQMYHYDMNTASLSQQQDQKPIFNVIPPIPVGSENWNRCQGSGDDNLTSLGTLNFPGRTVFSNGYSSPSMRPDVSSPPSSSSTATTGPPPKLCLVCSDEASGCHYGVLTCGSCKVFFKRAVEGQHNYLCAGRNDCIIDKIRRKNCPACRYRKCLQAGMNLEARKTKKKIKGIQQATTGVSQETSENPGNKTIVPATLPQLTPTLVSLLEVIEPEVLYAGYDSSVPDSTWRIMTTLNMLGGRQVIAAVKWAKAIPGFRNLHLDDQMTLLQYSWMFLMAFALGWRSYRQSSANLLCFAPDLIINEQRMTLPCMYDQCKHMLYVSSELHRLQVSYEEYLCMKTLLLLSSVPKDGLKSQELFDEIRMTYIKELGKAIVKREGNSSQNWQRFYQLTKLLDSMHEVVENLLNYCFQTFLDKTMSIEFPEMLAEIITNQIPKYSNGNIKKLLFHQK

Regarding `C[C@@H]1CN(CCCn2c3ccccc3c3ccccc32)C[C@H](C)N1`, the compound was called inactive in test [1], in test [3] and in test [5]. Further, the Potency entry in test [2], in [4], in test [6] and in test [7] was “inactive” each time. For the same compound, the figures for the Potency in [8], in test [9] and in test [10] were 9.44 µM (active), 7.5 µM (active) and 9.44 µM (active), respectively.
As to `NC1[C@H]2CN(c3nc4c(cc3F)c(=O)c(C(=O)O)cn4-c3ccc(F)cc3F)C[C@@H]12` (stereo not given in full), the outcome in [1], in test [3], in test [5] and in [14] was inactive. In addition, the Potency entry in test [2], in [4], in test [6], in test [11], in test [12] and in test [7] was “inactive” throughout. Further, the Potency result in [13], in test [15] and in test [16] was “inactive” in each case. In addition, the Potency is 4.73 µM (active) in test [8], 6.68 µM (active) in [9] and 7.5 µM (active) in [10].
Consider `CC(C)C=O`, for which the call in test [1], in [3], in [17] and in [5] was inactive. Moreover, the Potency entry in test [2], in [4], in [6], in test [11], in [12] and in test [7] was “inactive” throughout. The Potency entry in test [13] and in test [15] was “inactive” each time.
On to `CCCCCCCCOc1ccc(C(=O)O)cc1`, for which the result in [1], in test [3] and in test [5] was inactive. Further, the Potency entry in test [2], in test [4], in test [6], in test [11], in test [8] and in test [9] was “inactive” each time. The Potency result in [10], in test [13] and in test [15] was “inactive” in each case.
With `C=C/C(C)=C/C/C=C(\C)CCC=C(C)C`, the compound was called inactive in [1], in test [3], in test [17] and in test [5]. The Potency result in test [2], in test [6], in test [11], in test [7], in test [13] and in [15] was “inactive” each time. Moreover, the Potency in test [12] is 38.9 µM (active); in test [9], 61.1 µM (active); in test [10], 48.6 µM (active).
`CC[C@]1(O)C[C@H]2CN(CCc3c([nH]c4ccccc34)[C@@](C(=O)OC)(c3cc4c(cc3OC)N(C=O)[C@H]3[C@@](O)(C(=O)OC)[C@H](OC(C)=O)[C@]5(CC)C=CCN6CC[C@]43[C@@H]65)C2)C1`: the call in test [1], in test [3], in [17], in [5] and in [14] was inactive. Further, the Potency entry in test [2], in test [4], in [6], in test [11], in [7] and in [13] was “inactive” throughout. The Potency entry in test [15] and in [16] was “inactive” in each case. The Potency in test [8] is 0.0075 µM (active); in test [9], 0.0053 µM (active); in test [10] it was 0.0106 µM (active); in [18], 0.0338 µM (active).
For the compound `O=[N+]([O-])c1ccc(O/N=C/c2cc(Br)c(O)c(Br)c2)c([N+](=O)[O-])c1`, the result in test [1], in test [3] and in [5] was inactive. Further, the Potency entry in test [2], in [4], in [6], in test [7], in test [8] and in test [9] was “inactive” throughout. Also, the Potency result in test [10] and in test [15] was “inactive” in each case.
With `O=C(/C=C/c1ccc(O)c(O)c1)O[C@@H]1C[C@@](OC(=O)/C=C/c2ccc(O)c(O)c2)(C(=O)O)C[C@@H](O)[C@@H]1O`, the compound was classed as inactive in [1], in test [3], in test [17] and in [5]. Moreover, the Potency entry in test [2], in test [4], in test [6], in test [11], in [12] and in [7] was “inactive” each time. For the same compound, the Potency entry in test [9], in test [10], in test [13] and in test [15] was “inactive” throughout.
For `CC1CC(OC(=O)C(O)c2ccccc2)CC(C)(C)N1C` (stereo not given), the outcome in test [1], in test [3], in test [17] and in test [5] was inactive. Further, the Potency entry in [2], in test [4], in test [6], in test [11], in test [12] and in [7] was “inactive” each time. In addition, the Potency entry in [8], in test [9], in test [10], in test [13] and in [15] was “inactive” in each case.
